The target in assay [1] is T1, Serine/threonine-protein kinase Nek9 (Homo sapiens) (UniProt Q8TD19).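 Also: each value is a mean percent inhibition of NEK9.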
T1 sequence (whole entry): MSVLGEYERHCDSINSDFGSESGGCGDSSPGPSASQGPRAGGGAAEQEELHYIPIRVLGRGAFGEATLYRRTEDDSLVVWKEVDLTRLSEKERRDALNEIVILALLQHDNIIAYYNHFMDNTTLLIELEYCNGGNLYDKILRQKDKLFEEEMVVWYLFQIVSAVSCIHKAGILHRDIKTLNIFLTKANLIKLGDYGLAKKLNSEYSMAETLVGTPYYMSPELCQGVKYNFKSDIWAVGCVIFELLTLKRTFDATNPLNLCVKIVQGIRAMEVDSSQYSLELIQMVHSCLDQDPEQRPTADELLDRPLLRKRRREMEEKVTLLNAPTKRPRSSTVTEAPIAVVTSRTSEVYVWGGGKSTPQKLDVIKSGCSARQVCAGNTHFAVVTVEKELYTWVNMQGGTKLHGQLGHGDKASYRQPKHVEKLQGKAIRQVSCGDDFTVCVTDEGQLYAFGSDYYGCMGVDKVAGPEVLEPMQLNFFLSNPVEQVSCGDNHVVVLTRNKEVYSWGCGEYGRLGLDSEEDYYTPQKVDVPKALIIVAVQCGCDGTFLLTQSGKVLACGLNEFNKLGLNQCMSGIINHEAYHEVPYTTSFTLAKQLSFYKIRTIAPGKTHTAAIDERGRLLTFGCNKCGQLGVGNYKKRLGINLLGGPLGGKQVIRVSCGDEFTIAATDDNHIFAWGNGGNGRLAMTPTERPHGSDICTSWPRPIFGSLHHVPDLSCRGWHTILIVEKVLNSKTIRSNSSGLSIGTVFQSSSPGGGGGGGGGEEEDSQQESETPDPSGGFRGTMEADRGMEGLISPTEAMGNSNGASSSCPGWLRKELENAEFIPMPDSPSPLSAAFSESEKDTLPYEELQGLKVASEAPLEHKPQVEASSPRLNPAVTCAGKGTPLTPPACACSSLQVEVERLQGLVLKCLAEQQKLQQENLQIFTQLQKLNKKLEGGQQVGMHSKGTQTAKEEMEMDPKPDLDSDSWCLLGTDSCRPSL
The conditions noted are these: at 1 µM.

Assay [2] addresses Serine/threonine-protein kinase PLK1 (Homo sapiens) (UniProt P53350). The conditions noted are these: at 0.1 µM.
For assay [3] the target is unchanged. The conditions noted are these: at 1 µM.
Assay [4] deals with T2, Dual specificity protein kinase TTK (Homo sapiens) (UniProt P33981).
T2 sequence (whole entry): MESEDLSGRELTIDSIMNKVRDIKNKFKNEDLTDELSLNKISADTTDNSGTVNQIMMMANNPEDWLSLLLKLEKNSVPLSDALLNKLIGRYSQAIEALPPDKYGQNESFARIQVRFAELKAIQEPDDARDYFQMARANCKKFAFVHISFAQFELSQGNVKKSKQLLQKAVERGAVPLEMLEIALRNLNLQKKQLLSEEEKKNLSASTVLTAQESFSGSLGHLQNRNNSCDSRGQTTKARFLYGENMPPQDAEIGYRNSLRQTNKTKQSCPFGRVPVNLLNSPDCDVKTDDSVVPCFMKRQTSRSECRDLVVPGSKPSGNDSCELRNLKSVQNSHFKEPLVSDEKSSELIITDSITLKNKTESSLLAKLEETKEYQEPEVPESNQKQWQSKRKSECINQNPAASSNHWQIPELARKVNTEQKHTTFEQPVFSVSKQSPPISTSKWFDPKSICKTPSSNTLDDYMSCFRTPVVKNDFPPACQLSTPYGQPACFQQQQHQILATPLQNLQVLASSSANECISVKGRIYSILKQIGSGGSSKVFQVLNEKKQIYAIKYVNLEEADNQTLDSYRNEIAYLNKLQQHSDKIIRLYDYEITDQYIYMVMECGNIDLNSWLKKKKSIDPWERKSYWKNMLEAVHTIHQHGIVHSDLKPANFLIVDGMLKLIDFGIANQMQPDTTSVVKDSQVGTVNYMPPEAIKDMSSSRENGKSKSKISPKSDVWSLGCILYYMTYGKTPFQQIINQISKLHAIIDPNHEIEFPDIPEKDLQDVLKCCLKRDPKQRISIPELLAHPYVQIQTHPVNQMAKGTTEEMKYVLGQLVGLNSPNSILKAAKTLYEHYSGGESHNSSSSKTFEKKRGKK
The note with it: at 0.1 µM.

Assay [5] relates to T3, Receptor-type tyrosine-protein kinase FLT3 (Homo sapiens), P36888 [D835Y].
T3 sequence (whole entry): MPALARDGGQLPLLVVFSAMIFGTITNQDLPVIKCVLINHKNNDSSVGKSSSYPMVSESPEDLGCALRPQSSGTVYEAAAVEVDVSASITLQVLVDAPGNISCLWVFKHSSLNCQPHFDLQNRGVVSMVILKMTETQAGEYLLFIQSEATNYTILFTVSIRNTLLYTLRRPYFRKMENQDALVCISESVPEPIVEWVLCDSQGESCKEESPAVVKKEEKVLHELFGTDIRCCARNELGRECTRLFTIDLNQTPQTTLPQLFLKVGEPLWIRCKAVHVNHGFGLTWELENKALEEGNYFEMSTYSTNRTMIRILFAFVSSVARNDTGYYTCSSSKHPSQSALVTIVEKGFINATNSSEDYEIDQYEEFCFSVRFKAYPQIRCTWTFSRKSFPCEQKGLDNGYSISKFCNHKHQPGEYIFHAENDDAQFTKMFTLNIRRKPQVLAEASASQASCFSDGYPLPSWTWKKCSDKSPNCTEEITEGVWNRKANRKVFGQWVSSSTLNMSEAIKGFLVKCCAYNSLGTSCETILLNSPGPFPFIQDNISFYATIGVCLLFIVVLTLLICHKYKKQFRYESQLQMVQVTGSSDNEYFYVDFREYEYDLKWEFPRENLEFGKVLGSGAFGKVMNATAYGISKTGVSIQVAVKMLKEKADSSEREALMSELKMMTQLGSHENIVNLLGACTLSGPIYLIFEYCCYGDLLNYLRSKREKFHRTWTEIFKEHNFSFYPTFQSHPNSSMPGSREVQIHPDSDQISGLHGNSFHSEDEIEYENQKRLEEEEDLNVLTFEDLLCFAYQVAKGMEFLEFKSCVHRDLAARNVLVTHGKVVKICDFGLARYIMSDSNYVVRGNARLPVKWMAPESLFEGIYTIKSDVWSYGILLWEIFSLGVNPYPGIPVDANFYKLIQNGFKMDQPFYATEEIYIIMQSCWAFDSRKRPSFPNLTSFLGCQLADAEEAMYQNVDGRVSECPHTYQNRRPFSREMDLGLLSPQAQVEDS
The conditions noted are these: at 1 µM.

Assay [6] has as its target Vascular endothelial growth factor receptor 3 (Homo sapiens) (UniProt P35916). The conditions noted are these: at 0.1 µM.
For assay [7] the target is unchanged. The conditions noted are these: at 1 µM.
The target in assay [8] is Macrophage colony-stimulating factor 1 receptor (Homo sapiens) (UniProt P07333). The note with it: at 0.1 µM.
Macrophage colony-stimulating factor 1 receptor (Homo sapiens), sequence (P07333 whole entry): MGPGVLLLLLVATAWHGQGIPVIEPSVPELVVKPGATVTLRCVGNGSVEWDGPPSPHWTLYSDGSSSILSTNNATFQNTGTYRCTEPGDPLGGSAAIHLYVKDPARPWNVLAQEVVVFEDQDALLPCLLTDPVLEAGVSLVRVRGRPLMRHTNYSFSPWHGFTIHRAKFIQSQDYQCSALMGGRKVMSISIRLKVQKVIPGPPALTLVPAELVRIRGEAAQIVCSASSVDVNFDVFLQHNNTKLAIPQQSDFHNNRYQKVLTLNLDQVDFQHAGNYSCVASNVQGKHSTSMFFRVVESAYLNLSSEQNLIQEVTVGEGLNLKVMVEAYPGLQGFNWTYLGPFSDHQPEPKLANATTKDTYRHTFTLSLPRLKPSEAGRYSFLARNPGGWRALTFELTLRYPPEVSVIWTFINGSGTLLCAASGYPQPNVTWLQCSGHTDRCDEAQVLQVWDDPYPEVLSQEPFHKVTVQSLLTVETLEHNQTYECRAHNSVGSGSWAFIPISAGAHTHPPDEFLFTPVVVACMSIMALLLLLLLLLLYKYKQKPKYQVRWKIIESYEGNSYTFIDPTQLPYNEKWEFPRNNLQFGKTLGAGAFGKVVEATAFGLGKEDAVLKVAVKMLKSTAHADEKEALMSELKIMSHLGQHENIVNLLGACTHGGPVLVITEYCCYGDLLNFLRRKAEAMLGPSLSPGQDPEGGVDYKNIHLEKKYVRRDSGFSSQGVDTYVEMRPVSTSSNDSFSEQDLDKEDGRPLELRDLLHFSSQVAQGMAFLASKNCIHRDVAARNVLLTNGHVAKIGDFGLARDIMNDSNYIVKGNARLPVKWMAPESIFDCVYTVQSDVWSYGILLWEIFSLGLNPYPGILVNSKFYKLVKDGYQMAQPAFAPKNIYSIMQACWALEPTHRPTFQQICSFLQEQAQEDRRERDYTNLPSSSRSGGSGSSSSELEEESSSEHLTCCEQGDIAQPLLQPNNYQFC
The target is the same in assay [9]. The conditions noted are these: at 1 µM.
In assay [10] the target is Tyrosine-protein kinase Fyn (Homo sapiens) (UniProt P06241). The conditions noted are these: at 0.1 µM.
Tyrosine-protein kinase Fyn (Homo sapiens), sequence (P06241 2-537 limits assumed): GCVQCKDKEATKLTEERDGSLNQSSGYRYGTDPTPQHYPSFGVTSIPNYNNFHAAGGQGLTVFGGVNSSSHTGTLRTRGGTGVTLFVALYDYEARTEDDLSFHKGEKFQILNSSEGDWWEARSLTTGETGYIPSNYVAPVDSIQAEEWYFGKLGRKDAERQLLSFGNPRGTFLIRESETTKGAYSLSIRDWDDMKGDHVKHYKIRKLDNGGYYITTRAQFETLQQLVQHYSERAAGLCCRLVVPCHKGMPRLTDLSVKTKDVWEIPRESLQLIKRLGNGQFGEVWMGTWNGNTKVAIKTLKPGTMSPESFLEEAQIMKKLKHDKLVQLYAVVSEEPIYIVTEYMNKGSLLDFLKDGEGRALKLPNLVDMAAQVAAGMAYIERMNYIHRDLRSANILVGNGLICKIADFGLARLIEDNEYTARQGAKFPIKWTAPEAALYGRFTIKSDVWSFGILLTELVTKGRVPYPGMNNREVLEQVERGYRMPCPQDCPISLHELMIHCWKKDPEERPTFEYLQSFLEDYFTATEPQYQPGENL

SMILES strings stand for the structures.

Serine/threonine-protein kinase PLK1 (Homo sapiens), sequence (P53350 whole entry): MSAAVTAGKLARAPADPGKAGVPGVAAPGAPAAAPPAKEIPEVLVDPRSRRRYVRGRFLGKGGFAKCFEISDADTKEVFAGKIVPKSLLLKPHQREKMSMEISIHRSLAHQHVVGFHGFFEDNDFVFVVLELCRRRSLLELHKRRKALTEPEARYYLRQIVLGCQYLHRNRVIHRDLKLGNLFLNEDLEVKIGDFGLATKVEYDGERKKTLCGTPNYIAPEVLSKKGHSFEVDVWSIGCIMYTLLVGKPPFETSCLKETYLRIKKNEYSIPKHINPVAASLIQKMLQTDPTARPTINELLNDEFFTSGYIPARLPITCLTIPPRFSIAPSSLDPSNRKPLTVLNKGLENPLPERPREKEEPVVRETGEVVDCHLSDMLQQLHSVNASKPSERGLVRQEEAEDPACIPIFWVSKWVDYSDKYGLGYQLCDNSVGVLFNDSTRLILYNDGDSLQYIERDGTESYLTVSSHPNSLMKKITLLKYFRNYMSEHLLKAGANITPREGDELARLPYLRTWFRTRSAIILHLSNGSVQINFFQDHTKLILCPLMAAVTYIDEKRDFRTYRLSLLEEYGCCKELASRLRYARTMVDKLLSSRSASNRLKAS
Vascular endothelial growth factor receptor 3 (Homo sapiens), sequence (P35916 whole entry): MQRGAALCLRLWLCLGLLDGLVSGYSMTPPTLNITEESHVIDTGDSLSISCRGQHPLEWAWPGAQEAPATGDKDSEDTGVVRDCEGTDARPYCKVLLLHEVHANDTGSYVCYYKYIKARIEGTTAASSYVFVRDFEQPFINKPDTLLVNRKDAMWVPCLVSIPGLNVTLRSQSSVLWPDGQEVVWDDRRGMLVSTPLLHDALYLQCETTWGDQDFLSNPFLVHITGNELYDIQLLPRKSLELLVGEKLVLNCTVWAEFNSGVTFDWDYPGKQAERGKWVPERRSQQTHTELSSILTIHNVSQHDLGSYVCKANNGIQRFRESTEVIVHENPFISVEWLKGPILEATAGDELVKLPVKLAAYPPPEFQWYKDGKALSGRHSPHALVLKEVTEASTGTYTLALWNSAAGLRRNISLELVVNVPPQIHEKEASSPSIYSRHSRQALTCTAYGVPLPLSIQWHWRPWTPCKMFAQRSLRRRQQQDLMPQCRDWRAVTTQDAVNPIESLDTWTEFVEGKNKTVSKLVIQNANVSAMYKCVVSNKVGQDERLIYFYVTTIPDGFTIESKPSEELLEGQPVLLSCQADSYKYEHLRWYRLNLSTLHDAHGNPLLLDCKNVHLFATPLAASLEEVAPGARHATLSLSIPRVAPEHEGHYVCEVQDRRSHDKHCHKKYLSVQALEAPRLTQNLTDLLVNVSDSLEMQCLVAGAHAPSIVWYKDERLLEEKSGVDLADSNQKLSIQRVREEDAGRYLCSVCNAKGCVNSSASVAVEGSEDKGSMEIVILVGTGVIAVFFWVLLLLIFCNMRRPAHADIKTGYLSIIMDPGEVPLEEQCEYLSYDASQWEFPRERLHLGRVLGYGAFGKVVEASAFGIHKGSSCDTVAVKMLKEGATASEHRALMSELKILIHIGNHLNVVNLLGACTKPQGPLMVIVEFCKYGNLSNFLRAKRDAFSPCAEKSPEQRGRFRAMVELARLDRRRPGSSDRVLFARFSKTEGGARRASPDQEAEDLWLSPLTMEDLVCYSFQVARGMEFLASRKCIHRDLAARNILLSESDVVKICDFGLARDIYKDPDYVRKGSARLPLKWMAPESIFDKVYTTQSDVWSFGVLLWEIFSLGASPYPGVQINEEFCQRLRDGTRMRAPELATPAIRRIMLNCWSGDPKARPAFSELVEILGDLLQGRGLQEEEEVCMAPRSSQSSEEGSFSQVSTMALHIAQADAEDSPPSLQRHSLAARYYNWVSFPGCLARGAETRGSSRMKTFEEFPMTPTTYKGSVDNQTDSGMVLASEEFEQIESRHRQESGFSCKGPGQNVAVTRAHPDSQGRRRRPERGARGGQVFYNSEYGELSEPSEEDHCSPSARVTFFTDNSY

For `COC(=O)c1sc(-n2cnc3cc(OC)c(OC)cc32)cc1OCc1ccccc1C(F)(F)F`, the inhibition in [1] came out at 7%; in assay [2], 3.92%; in assay [3], 14.4%; in [4], 12.7%; in [5] it was 0.96%; in assay [6], 8.44%. The inhibition in [7] was determined as 50.2%; in assay [8], 16.2%; in assay [9] it was 60.9%; in [10] it was 15.6%.

For `N#Cc1c(NC(=O)CN2CCOCC2)sc2c1CCCC2`, the inhibition in assay [1] stood at 1.68%; in assay [2] it was 2.26%; in assay [3] it was 2.27%; in assay [4], 9.9%; in assay [5], 0.1%; in assay [6], 0.77%. Besides, the inhibition stood at 3.83% in [7], 5.19% in assay [8], 2.67% in [9] and 0.52% in assay [10].

In the case of `CNC(=O)c1cc(-c2ccc(F)cc2)cc(-c2ccc(S(=O)(=O)N3CCCC3)cc2)c1N`, the inhibition in assay [1] was determined as 7.69%; in assay [2] it was 2.97%; in assay [3], 3.38%; in [4], 4.67%; in [5] it was 5.93%; in assay [6], 0.74%. Moreover, the inhibition in assay [7] amounted to 2.49%; in [8], 0.47%; in [9] it was 1.28%; in assay [10], 1.22%.

On to `O=S(=O)(CCNCc1ccc(-c2ccc3ncnc(Nc4ccc(OCc5cccc(F)c5)c(Cl)c4)c3c2)o1)c1ccccc1`, for which the inhibition was 4.64% in assay [1]; 6% in assay [2]; 5.8% in [3]; 7.34% in assay [4]; -1.66% in assay [5]; 4.59% in assay [6]. Besides, the inhibition was 7.11% in assay [7], 2.22% in assay [8], 8.85% in assay [9] and 2.58% in assay [10].

`CS(=O)(=O)CCNCc1ccc(-c2ccc3ncnc(Nc4ccc(OCc5ccccc5)c(C(F)(F)F)c4)c3c2)o1`: the inhibition in [1] is 7.1%; in [2] it was 3.58%; in assay [3], 1.98%; in assay [4], 9.3%; in [5], -2.7%; in assay [6] it was 1.59%. For the same molecule, the inhibition was 1.31% in [7], -3.68% in assay [8], 1.56% in [9] and 1.63% in [10].

Consider `Cc1cccc(Nc2ncc(-c3ccccc3)o2)c1`, for which the inhibition turned out to be 4.73% in [1]; 2.24% in assay [2]; 6.33% in assay [3]; 6.38% in assay [4]; 18.6% in assay [5]; 5.49% in assay [6]. The inhibition in assay [7] worked out at 9.11%; in [8] it was 9.54%; in [9] it was 25.7%; in [10] it was 3.07%.

In the case of `CCn1c(-c2nonc2N)nc2c(C#CC(C)(C)O)nc(OC[C@H](N)c3ccccc3)cc21`, the inhibition is 3.62% in assay [1]; 3.81% in [2]; 7.68% in [3]; 7.61% in [4]; 1.02% in [5]; 16.6% in assay [6]. Besides, the inhibition in assay [7] amounted to 62.6%; in [8] it was 3.84%; in [9], 5.51%; in assay [10], 2.39%.

On to `CCn1c(-c2nonc2N)nc2c(C#CC(C)(C)O)ncc(OC3CCNCC3)c21`, for which the inhibition in [1] turned out to be 5.22%; in [2] it was 2.8%; in [3] it was 5%; in assay [4], 5.34%; in [5], 0.12%; in assay [6], 8.92%. The inhibition in assay [7] is 26.6%; in assay [8] it was 1.2%; in assay [9], 2.92%; in assay [10] it was 1.53%.

The record behind these values is ChEMBL document CHEMBL1961873, “Compounds: GSK PKIS; Assays: Nanosyn kinase panel” (2012).
